Results taken from PubChem BioAssay.
For some of these results: Potency and affinity values are given separately. The source made the active and inactive calls.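 Rule for the calls, unless noted: active = primary screen hit whose calcium fluorescence ratio, in both repeats, exceeds the weak agonist control mean by 3 SD; inactive = the rest.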

Legend:
[1] = system: TRPC4 beta (transient receptor potential cation channel C4), mouse; assay: TRPC4 cation channel opening, retest – cell-based, Fluo4 calcium, HEK293 TRPC4beta/mu-opioid, duplicates, 10 µM, confirmation (AID 2426;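 active = fluorescence ratio normalized to control raised more than 50% in primary screen plus both repeat runs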); conditions: Fluo4 calcium fluorescence, at 10 µM; hits give high values
[2] = system: transient receptor potential cation channel C4 beta (TRPC4), mouse; assay: TRPC4 cation channel opening, second retest – cell-based, second round, Fluo4, HEK293 TRPC4beta/mu-opioid, 1 µM, confirmation (AID 2461;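 active = primary screen active and over 50% activation in each of two duplicate runs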); conditions: Fluo4 calcium fluorescence, at 1 µM; hits give high values
[3] = system: TRPC4 (transient receptor potential cation channel C4 beta), mouse; assay: potentiation of DAMGO EC20 TRPC4 response – cell-based, second round, Fluo-4, HEK293 TRPC4beta/mu-opioid, 1 µM, confirmation (AID 2554;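 active = primary screen hit whose fluorescence ratio, in both repeats, exceeds the weak agonist control mean by 3 SD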); conditions: DAMGO EC20, Fluo-4 calcium flux, at 1 µM; hits give high values
[4] = system: TRPC4 beta (transient receptor potential cation channel C4), mouse; assay: potentiation of DAMGO EC20 TRPC4 response – cell-based, Fluo-4, HEK293 TRPC4beta/mu-opioid, confirmation (AID 2555); conditions: DAMGO EC20, Fluo-4 calcium flux, at 10 µM; hits give high values
[5] = molecular target: Short transient receptor potential channel 4 (Mus musculus) (UniProt Q9QUQ5); assay: blockers of DAMGO-evoked TRPC4 calcium flux – cell-based, Fluo4, HEK293 TRPC4beta/mu-opioid, confirmation (AID 2636;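 active = calcium signal cut by more than 3 SD below the full-agonist control yet still positive, in both repeats and the earlier primary screen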); conditions: at 10 µM; hits give high values
Sequence of Short transient receptor potential channel 4 (Mus musculus) (Q9QUQ5 whole entry, looked up): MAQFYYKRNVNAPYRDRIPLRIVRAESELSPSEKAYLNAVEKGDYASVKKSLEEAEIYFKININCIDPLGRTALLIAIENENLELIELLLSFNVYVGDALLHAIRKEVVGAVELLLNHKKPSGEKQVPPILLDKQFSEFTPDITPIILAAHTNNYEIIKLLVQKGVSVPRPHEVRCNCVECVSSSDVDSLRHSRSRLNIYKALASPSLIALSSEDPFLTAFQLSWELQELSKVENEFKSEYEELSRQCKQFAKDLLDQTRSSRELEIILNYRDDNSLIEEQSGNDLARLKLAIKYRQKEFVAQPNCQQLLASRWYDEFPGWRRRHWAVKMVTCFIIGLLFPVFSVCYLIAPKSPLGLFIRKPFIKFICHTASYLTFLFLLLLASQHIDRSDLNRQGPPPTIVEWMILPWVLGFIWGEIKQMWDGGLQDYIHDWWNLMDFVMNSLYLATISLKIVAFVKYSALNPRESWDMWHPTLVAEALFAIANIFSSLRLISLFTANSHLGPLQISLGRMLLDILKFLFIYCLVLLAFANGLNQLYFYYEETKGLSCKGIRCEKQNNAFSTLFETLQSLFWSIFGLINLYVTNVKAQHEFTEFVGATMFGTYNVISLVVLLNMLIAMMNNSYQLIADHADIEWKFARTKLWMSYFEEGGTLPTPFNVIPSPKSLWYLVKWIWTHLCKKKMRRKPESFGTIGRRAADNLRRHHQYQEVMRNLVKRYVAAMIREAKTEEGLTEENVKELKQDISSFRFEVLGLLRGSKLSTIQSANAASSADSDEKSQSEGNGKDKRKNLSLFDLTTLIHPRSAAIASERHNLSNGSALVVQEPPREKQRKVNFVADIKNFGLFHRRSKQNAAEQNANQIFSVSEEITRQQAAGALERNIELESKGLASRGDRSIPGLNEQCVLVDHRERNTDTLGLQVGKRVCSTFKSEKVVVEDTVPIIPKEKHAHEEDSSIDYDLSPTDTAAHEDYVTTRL

[6] = molecular target: Short transient receptor potential channel 4 (Mus musculus) (UniProt Q9QUQ5); assay: blockers of DAMGO-evoked TRPC4 calcium flux – cell-based, second round, Fluo4, HEK293 TRPC4beta/mu-opioid, 1 µM, confirmation (AID 2637;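 active = calcium signal ratio cut to more than 3 SD under the fully stimulated control mean yet still positive, in both repeats and the primary screen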); conditions: at 1 µM; hits give high values
[7] = molecular target: Short transient receptor potential channel 4 (Mus musculus) (UniProt Q9QUQ5); assay: calcium entry via TRPC4 opening agents – cell-based, HEK293 TRPC4/mu-opioid, Fluo-4 calcium, dose response (AID 434937;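 active = primary screen activator hit with a dose response curve and TRPC4 channel activation at any tested dose; inactive = no activation, no dose response, or not a primary hit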)
[8] = molecular target: Short transient receptor potential channel 4 (Mus musculus) (UniProt Q9QUQ5); assay: potentiation of DAMGO-evoked TRPC4 calcium signal – cell-based, HEK293 TRPC4/mu-opioid, Fluo-4 calcium, EC20 DAMGO, dose response (AID 434941;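 active = earlier screen potentiator hit that boosts the TRPC4 ion channel at some dose, with a dose response; inactive = no potentiation, no dose response, or not a prior hit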;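 note: calcium entry triggered by an EC20 dose of DAMGO at the co-expressed mu-opioid receptor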)
[9] = molecular target: Short transient receptor potential channel 4 (Mus musculus) (UniProt Q9QUQ5); assay: block of DAMGO-driven TRPC4 calcium entry – cell-based, HEK293 TRPC4/mu-opioid, Fluo-4 calcium, dose response (AID 434942;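 active = primary screen inhibitor hit that blocks the TRPC4 channel at some tested dose, yielding a dose curve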)
[10] = molecular target: Short transient receptor potential channel 6 (Mus musculus) (UniProt Q61143); assay: TRPC6 blockade by TRPC4 inhibitor hits – cell-based, HEK293, membrane potential dye, duplicate, selectivity assay for TRPC4 inhibitor project, confirmation (AID 434948;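 active = active in primary screen and both duplicates, each dropping signal beyond three positive-control SD with fluorescence still positive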); conditions: HEK293 TRPC6, membrane potential dye fluorescence, at 10 µM, stimulated with maximal-effect acetylcholine; hits give high values
Sequence of Short transient receptor potential channel 6 (Mus musculus) (Q61143 whole entry, looked up): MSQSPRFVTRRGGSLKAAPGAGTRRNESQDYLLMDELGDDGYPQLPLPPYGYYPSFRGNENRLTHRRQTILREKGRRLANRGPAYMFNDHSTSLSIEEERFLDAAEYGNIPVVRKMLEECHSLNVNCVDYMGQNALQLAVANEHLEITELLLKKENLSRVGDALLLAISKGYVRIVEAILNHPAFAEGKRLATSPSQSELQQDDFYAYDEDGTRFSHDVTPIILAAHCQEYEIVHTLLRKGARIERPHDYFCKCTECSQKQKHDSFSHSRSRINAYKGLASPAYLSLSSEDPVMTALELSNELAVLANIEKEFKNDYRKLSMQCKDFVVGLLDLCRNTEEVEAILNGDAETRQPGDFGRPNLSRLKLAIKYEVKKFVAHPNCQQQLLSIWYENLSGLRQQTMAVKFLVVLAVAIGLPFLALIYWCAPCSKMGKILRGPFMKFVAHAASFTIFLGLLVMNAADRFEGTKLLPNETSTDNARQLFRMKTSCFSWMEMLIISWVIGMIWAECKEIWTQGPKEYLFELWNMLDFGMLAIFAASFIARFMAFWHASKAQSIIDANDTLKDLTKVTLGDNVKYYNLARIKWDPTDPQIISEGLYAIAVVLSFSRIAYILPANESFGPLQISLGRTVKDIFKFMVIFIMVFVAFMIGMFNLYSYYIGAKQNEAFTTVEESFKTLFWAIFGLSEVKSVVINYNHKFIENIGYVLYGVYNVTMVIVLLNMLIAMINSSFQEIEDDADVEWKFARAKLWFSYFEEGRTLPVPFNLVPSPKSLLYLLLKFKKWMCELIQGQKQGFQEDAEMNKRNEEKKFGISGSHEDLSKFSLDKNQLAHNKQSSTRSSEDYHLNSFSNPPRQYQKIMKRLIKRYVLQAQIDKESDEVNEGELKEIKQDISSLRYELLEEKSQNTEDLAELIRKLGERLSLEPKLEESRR

[11] = molecular target: Short transient receptor potential channel 6 (Mus musculus) (UniProt Q61143); assay: TRPC6 opening by TRPC4 activator hits – cell-based, HEK293, membrane potential dye, duplicate, selectivity assay for TRPC4 activator project, confirmation (AID 434950;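 active = membrane potential signal rise above negative control mean plus 3 SD in both duplicates, also active in the earlier TRPC4 screen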); conditions: HEK293 TRPC6, membrane potential fluorescence, at 10 µM; activation: hits give high values; outcome: activation
[12] = molecular target: Short transient receptor potential channel 6 (Mus musculus) (UniProt Q61143); assay: positive modulators of mouse TRPC6 channel – HEK293 cells, membrane potential dye, duplicate, selectivity assay for TRPC4 potentiator project, confirmation (AID 434952;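 active = compound raising the membrane signal above positive-control mean plus 3 SD in both repeats, and a primary screen hit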); conditions: HEK293 TRPC6, membrane potential dye fluorescence, at 10 µM, maximal acetylcholine added after compound; hits give high values
[13] = molecular target: Short transient receptor potential channel 4 (Mus musculus) (UniProt Q9QUQ5); assay: calcium flux activators in TRPC4/5HT1a cells, counter-screen for TRPC4 activator project, cell-based, second counter screen, HEK293 TRPC4/5HT1a, Fluo-4 (AID 434977;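 active = calcium signal rise above buffer-control mean plus 5 SD in both duplicates, and also a hit in the primary screen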); conditions: Fluo-4 calcium flux, at 10 µM; hits give high values
[14] = serotonin-gated TRPC4 signal block – cell-based, second counter screen, HEK293 TRPC4/5HT1a, Fluo-4, counter-screen for TRPC4 inhibitor project, confirmation (AID 434978;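 active = primary screen active whose calcium signal fell more than 3 SD beyond the full-serotonin control mean in both duplicate plates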;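 note: serotonin given first at submaximal then at maximal dose after compound preincubation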); conditions: Fluo-4 calcium flux, at 10 µM, serotonin added to trigger calcium flux; hits give high values
[15] = system: TRPC4 (mouse), co-expressed with 5HT1a in HEK293; assay: enhancement of serotonin-evoked TRPC4 response – cell-based, second counter screen, HEK293 TRPC4/5HT1a, Fluo-4, counter-screen for TRPC4 potentiator project, confirmation (AID 434979;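 active = signal rise over 3 SD above mean of control wells given weak agonist, in both repeats and first screen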); conditions: Fluo-4 calcium flux, at 10 µM, serotonin added at its EC20 dose; hits give high values
[16] = nonspecific calcium rise without TRPC4 – cell-based, HEK293 mu-opioid receptor line, counter-screen for TRPC4 activator project, confirmation (AID 449723;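 active = hit in primary screen, with calcium signal over 5 SD above buffer well mean in both duplicates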;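 note: counter screen cells carry the mu-opioid receptor alone and lack TRPC4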); conditions: HEK293 mu-opioid cells, Fluo-4 calcium fluorescence, at 10 µM; hits give high values
[17] = nonspecific potentiation of DAMGO calcium response – cell-based, HEK293 mu-opioid receptor line, counter-screen for TRPC4 allosteric potentiator project, confirmation (AID 449724;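 active = calcium signal rise more than 3 SD above the low-dose agonist control mean, in both duplicate plates and the primary screen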); conditions: HEK293 mu-opioid receptor cells, Fluo-4 calcium flux, at 10 µM, compound added before EC20 DAMGO stimulus; hits give high values

**Q.** What does the source list for `Cc1ccc2nc(C(=O)N3CCc4c([nH]c5ccccc45)C3c3ccccn3)cn2c1` (stereo unspecified)?
**A.** outcome [1]: inactive; outcome [2]: inactive; outcome [3]: inactive; outcome [4]: inactive; outcome [5]: inactive; outcome [6]: inactive; outcome [7]: inactive; outcome [8]: inactive; outcome [9]: inactive; outcome [10]: inactive; outcome [11]: inactive; outcome [12]: inactive; outcome [13]: inactive; outcome [14]: inactive; outcome [15]: inactive; outcome [16]: inactive; outcome [17]: inactive

**Q.** Which outcome [1] does the source give for `OCCNc1nc(Nc2ccccc2)nc2ccccc12` here?
**A.** inactive

**Q.** And the outcome [2]?
**A.** inactive

**Q.** What about the outcome [3] of the same molecule?
**A.** inactive

**Q.** What about the outcome [4] of the same molecule?
**A.** inactive

**Q.** And the outcome [5]?
**A.** inactive

**Q.** What about the outcome [6] of the same molecule?
**A.** inactive

**Q.** What about the outcome [7] of the same molecule?
**A.** inactive

**Q.** And the outcome [8]?
**A.** inactive

**Q.** And the outcome [9]?
**A.** inactive

**Q.** What about the outcome [10] of the same molecule?
**A.** inactive

**Q.** What about the outcome [11] of the same molecule?
**A.** inactive

**Q.** What about the outcome [12] of the same molecule?
**A.** inactive

**Q.** What about the outcome [13] of the same molecule?
**A.** inactive

**Q.** What about the outcome [14] of the same molecule?
**A.** inactive

**Q.** And the outcome [15]?
**A.** inactive

**Q.** And the outcome [16]?
**A.** inactive

**Q.** What about the outcome [17] of the same molecule?
**A.** inactive

**Q.** For `CCCCN(C)CCNC(=O)c1ccc(Cn2c(=S)[nH]c3ccc(Br)cc3c2=O)cc1`, which outcome [1] is on record?
**A.** inactive

**Q.** What about the outcome [2] of the same molecule?
**A.** inactive

**Q.** What about the outcome [3] of the same molecule?
**A.** inactive

**Q.** And the potentiation [4]?
**A.** 16% (active)

**Q.** And the outcome [5]?
**A.** inactive

**Q.** What about the outcome [6] of the same molecule?
**A.** inactive

**Q.** And the outcome [7]?
**A.** inactive

**Q.** What about the outcome [8] of the same molecule?
**A.** inactive

**Q.** And the outcome [9]?
**A.** inactive

**Q.** And the outcome [10]?
**A.** inactive

**Q.** What about the outcome [11] of the same molecule?
**A.** inactive

**Q.** What about the outcome [12] of the same molecule?
**A.** inactive

**Q.** And the outcome [13]?
**A.** inactive

**Q.** And the outcome [14]?
**A.** inactive

**Q.** And the potentiation [15]?
**A.** 33.5% (active)

**Q.** And the outcome [16]?
**A.** inactive

**Q.** And the outcome [17]?
**A.** inactive

**Q.** Which outcome [1] does the source give for `Cc1sc2nc(SCC(N)=O)n(C)c(=O)c2c1C` here?
**A.** inactive

**Q.** What about the outcome [2] of the same molecule?
**A.** inactive

**Q.** What about the outcome [3] of the same molecule?
**A.** inactive

**Q.** And the potentiation [4]?
**A.** 16% (active)

**Q.** And the outcome [5]?
**A.** inactive

**Q.** What about the outcome [6] of the same molecule?
**A.** inactive

**Q.** And the outcome [7]?
**A.** inactive

**Q.** And the outcome [8]?
**A.** inactive

**Q.** What about the outcome [9] of the same molecule?
**A.** inactive

**Q.** What about the outcome [10] of the same molecule?
**A.** inactive

**Q.** What about the outcome [11] of the same molecule?
**A.** inactive

**Q.** What about the outcome [12] of the same molecule?
**A.** inactive

**Q.** What about the outcome [13] of the same molecule?
**A.** inactive

**Q.** What about the outcome [14] of the same molecule?
**A.** inactive

**Q.** And the potentiation [15]?
**A.** 26.5% (active)

**Q.** What about the outcome [16] of the same molecule?
**A.** inactive

**Q.** And the outcome [17]?
**A.** inactive

**Q.** For `CSc1nnc(Cc2sc(-c3ccccc3)nc2-c2ccccc2)o1`, which outcome [1] is on record?
**A.** inactive

**Q.** What about the outcome [2] of the same molecule?
**A.** inactive

**Q.** And the outcome [3]?
**A.** inactive

**Q.** And the outcome [4]?
**A.** inactive

**Q.** And the outcome [5]?
**A.** inactive

**Q.** What about the outcome [6] of the same molecule?
**A.** inactive

**Q.** What about the outcome [7] of the same molecule?
**A.** inactive

**Q.** What about the outcome [8] of the same molecule?
**A.** inactive

**Q.** And the outcome [9]?
**A.** inactive

**Q.** And the outcome [10]?
**A.** inactive

**Q.** What about the outcome [11] of the same molecule?
**A.** inactive

**Q.** And the outcome [12]?
**A.** inactive

**Q.** And the outcome [13]?
**A.** inactive

**Q.** And the outcome [14]?
**A.** inactive

**Q.** And the potentiation [15]?
**A.** 23.3% (active)

**Q.** What about the outcome [16] of the same molecule?
**A.** inactive

**Q.** What about the outcome [17] of the same molecule?
**A.** inactive

**Q.** For `Cc1cc(=O)oc2cc(NC(=S)NCc3ccccn3)ccc12`, which outcome [1] is on record?
**A.** inactive

**Q.** What about the outcome [2] of the same molecule?
**A.** inactive

**Q.** What about the outcome [3] of the same molecule?
**A.** inactive

**Q.** What about the outcome [4] of the same molecule?
**A.** inactive

**Q.** And the outcome [5]?
**A.** inactive

**Q.** What about the outcome [6] of the same molecule?
**A.** inactive

**Q.** And the outcome [7]?
**A.** inactive

**Q.** And the outcome [8]?
**A.** inactive

**Q.** What about the outcome [9] of the same molecule?
**A.** inactive

**Q.** What about the outcome [10] of the same molecule?
**A.** inactive

**Q.** And the outcome [11]?
**A.** inactive

**Q.** What about the outcome [12] of the same molecule?
**A.** inactive

**Q.** And the outcome [13]?
**A.** inactive

**Q.** What about the outcome [14] of the same molecule?
**A.** inactive

**Q.** What about the outcome [15] of the same molecule?
**A.** inactive

**Q.** And the outcome [16]?
**A.** inactive

**Q.** What about the outcome [17] of the same molecule?
**A.** inactive

**Q.** Which outcome [1] does the source give for `Cc1cc(Cl)cc(Cl)c1OCCCCN(C)C` here?
**A.** inactive

**Q.** And the outcome [2]?
**A.** inactive

**Q.** And the potentiation [3]?
**A.** 22% (active)

**Q.** What about the potentiation [4] of the same molecule?
**A.** 18% (active)

**Q.** What about the outcome [5] of the same molecule?
**A.** inactive

**Q.** What about the outcome [6] of the same molecule?
**A.** inactive

**Q.** What about the outcome [7] of the same molecule?
**A.** inactive

**Q.** And the outcome [8]?
**A.** inactive

**Q.** What about the outcome [9] of the same molecule?
**A.** inactive

**Q.** And the outcome [10]?
**A.** inactive

**Q.** And the outcome [11]?
**A.** inactive

**Q.** And the outcome [12]?
**A.** inactive

**Q.** And the outcome [13]?
**A.** inactive

**Q.** And the outcome [14]?
**A.** inactive

**Q.** What about the potentiation [15] of the same molecule?
**A.** 23.9% (active)

**Q.** And the outcome [16]?
**A.** inactive

**Q.** And the outcome [17]?
**A.** inactive

**Q.** With `Cc1ccc(S(=O)(=O)NC(C(=O)Oc2cc3oc(=O)cc(C)c3cc2Cl)C(C)C)cc1` (stereo unspecified) as the molecule, how does the outcome [1] read?
**A.** inactive

**Q.** What about the outcome [2] of the same molecule?
**A.** inactive

**Q.** What about the outcome [3] of the same molecule?
**A.** inactive

**Q.** And the outcome [4]?
**A.** inactive

**Q.** What about the outcome [5] of the same molecule?
**A.** inactive

**Q.** And the outcome [6]?
**A.** inactive

**Q.** And the outcome [7]?
**A.** inactive

**Q.** And the outcome [8]?
**A.** inactive

**Q.** And the outcome [9]?
**A.** inactive

**Q.** And the outcome [10]?
**A.** inactive

**Q.** What about the outcome [11] of the same molecule?
**A.** inactive

**Q.** What about the outcome [12] of the same molecule?
**A.** inactive

**Q.** What about the outcome [13] of the same molecule?
**A.** inactive

**Q.** What about the outcome [14] of the same molecule?
**A.** inactive

**Q.** What about the outcome [15] of the same molecule?
**A.** inactive

**Q.** What about the outcome [16] of the same molecule?
**A.** inactive

**Q.** What about the outcome [17] of the same molecule?
**A.** inactive
